In PubChem BioAssay AID504329 (Southern Research Specialized Biocontainment Screening …, 2011):
Hit rate of the full screen: of about 340,000 compounds, about 1,000 (0.29%) were called active. Rule as the data show it: inconclusive = inhibition above about 27% without an active follow-up result; inactive = below that. The list is a sample of the results. Potency and affinity values are given separately.

assay: H1N1 influenza NS1A inhibitors, functional cell based assay (AID 504329); conditions: percent inhibition, at 12.5 µM, stronger effect = higher value

Structure (SMILES)	inhibition
COc1ccc(C(=O)Nc2ccc(N3CCN(C(=O)C(C)C)CC3)cc2)cc1[N+](=O)[O-]	-5.48% (inactive)
CCOC(=O)C1CCCN(CCC(=O)Nc2ccc(F)c(F)c2)C1 (stereo not drawn)	-6.65% (inactive)
c1ccc(CSC2=NCCCN2)cc1	5.1% (inactive)
Cc1ccc(NC(=O)CSc2nc3ccccc3c(=O)n2CCCC(=O)N2CCCC2)cc1	-0.44% (inactive)
CCN(CC)c1ccc(/C=C2/C(=O)ON=C2C)cc1	22.3% (inactive)
CC1=NN(c2cccc(F)c2)C(=O)/C1=C/c1ccc(N(C)C)cc1	15.2% (inactive)
COc1ccc(NC(=O)CN(C)CC(=O)NCCc2ccc(F)cc2)cc1	-13.6% (inactive)
COCCN(Cc1cc2cccc(C)c2n2nnnc12)C(=O)C(F)(F)F	-4.57% (inactive)
CN(CCc1cn[nH]c1)Cc1nc(Cc2ccccc2)no1	3.23% (inactive)
O=C(Oc1c(CN2CCOCC2)cc(Cl)c2cccnc12)c1ccccc1Cl	13.5% (inactive)
Oc1c(CN2CCOCC2)cc(CN2CCOCC2)cc1CN1CCOCC1	-23.8% (inactive)
COc1ccc(CN2CCN(C)CC2)cc1OCc1ccccc1	0.12% (inactive)
Oc1c(CN2CCOCC2)cc(-c2ccccc2)cc1CN1CCOCC1	9.91% (inactive)
COc1cc(OC)cc(C(=O)Oc2c(CN3CCOCC3)cc(Cl)c3cccnc23)c1	-7.03% (inactive)
CN1CCN(Cc2ccc(OCc3ccccc3)cc2)CC1	-2.13% (inactive)
O=C(Oc1c(CN2CCOCC2)cc(Cl)c2cccnc12)c1ccccc1	-7.41% (inactive)
COc1ccc(C(=O)Oc2c(CN3CCOCC3)cc(Cl)c3cccnc23)cc1	6.29% (inactive)
CC(/C=C1\SC(=S)N(CCC(=O)Nc2nc(C)cs2)C1=O)=C\c1ccccc1	-4.32% (inactive)
COc1ccc(/C=C/c2nc(C)c(-c3ccccc3)c(=O)[nH]2)cc1OC	2.31% (inactive)
CCOc1ccc(C2=CSC3=NCCN23)cc1[N+](=O)[O-]	-15.6% (inactive)
CCOc1ccc(NC(=S)Nc2ccc(OCc3ccccc3)cc2)cc1	22% (inactive)
CCCc1c(C(=O)Nc2ccc(F)cc2F)cnn1-c1ccccc1	2.03% (inactive)
COc1cc(C(=O)N(C)C2CCCN(Cc3ccccc3F)C2)cc(OC)c1OC (stereo not drawn)	-3.71% (inactive)
Oc1c(CNc2ccccc2)cc(COCc2ccccc2)c2cccnc12	-1.39% (inactive)
OC(COCc1ccccc1)CN1CCCC1 (stereo not drawn)	-16.3% (inactive)
CC(C)Oc1cccnc1N(C)C1CCN(Cc2ccccc2)CC1	7.67% (inactive)
COc1cc(CN2CCCCC2)ccc1OCc1ccccc1	-0.75% (inactive)
c1ccc(COc2cccc(CN3CCCCC3)c2)cc1	4.44% (inactive)
